In ChEMBL document CHEMBL3988442, “University of Dundee, Small-Polar-MMV Screening Library” (2021):
For part of these data: Results with a measured potency or affinity are listed apart.

Assays:
Design in all cases: scale not given: direction of the effect not stated beside the values
[1] = molecular target: Protein translocase subunit SecA (Escherichia coli (strain K12)) (UniProt P10408); experiment: Assay to Identify E. coli SecA ATPase Inhibitors; format: functional; conditions: 30 µM
[2] = molecular target: T1, Ubiquitin-activating enzyme e1, putative (Leishmania donovani (strain BPK282A1)) (UniProt E9BSI1); experiment: Leishmania donovani Ubiquitin Activating Enzyme (LdE1); format: functional; conditions: 30 µM
T1 sequence (whole entry): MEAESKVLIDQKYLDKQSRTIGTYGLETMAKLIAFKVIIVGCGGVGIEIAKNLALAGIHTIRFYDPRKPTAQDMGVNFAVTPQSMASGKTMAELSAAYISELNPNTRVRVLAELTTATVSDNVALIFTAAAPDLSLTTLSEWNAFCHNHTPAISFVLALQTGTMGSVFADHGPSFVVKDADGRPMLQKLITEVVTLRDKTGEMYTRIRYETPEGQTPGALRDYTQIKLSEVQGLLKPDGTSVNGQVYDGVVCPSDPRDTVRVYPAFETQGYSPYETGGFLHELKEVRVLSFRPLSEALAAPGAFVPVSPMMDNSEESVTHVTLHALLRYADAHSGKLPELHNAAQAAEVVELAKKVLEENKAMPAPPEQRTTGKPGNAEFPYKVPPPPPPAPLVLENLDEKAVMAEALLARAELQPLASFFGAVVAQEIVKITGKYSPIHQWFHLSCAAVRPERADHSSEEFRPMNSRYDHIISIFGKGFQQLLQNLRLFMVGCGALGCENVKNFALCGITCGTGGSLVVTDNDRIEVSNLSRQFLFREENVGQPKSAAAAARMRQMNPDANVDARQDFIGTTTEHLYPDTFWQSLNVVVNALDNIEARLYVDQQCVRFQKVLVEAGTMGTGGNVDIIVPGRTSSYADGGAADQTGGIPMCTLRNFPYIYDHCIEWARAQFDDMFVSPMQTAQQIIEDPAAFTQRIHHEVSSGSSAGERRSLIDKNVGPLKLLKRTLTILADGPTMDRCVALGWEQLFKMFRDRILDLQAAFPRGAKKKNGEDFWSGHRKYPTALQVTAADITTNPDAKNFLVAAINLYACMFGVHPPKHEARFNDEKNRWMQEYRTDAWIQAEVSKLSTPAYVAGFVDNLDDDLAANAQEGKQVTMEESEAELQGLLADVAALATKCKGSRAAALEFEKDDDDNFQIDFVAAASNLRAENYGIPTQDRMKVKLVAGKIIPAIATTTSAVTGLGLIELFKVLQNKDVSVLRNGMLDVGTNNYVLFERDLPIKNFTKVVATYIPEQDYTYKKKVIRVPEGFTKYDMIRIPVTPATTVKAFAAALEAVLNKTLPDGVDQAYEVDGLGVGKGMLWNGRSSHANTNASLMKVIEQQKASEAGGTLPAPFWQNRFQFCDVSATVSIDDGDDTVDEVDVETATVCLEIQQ

[3] = molecular target: AMP-activated protein kinase, AMPK (Homo sapiens) (UniProt P54646+O43741+P54619+Q9UGJ0+Q9Y478+Q13131+Q9UGI9); experiment: AMP-dependent Kinase enzyme assay. An in vitro enzyme assay that detects ADP turnover that is directly proportional to AMPK activity. This uses naive AMPK that is activated during the assay with MK-8722; format: functional; conditions: 30 µM
[4] = molecular target: Sialic acid-binding Ig-like lectin 9 (Homo sapiens) (UniProt Q9Y336); experiment: Hs-Siglec9 ALPHAscreen SOP 20170721; conditions: 10 µM
Chain of Sialic acid-binding Ig-like lectin 9 (Homo sapiens) (Q9Y336 whole entry): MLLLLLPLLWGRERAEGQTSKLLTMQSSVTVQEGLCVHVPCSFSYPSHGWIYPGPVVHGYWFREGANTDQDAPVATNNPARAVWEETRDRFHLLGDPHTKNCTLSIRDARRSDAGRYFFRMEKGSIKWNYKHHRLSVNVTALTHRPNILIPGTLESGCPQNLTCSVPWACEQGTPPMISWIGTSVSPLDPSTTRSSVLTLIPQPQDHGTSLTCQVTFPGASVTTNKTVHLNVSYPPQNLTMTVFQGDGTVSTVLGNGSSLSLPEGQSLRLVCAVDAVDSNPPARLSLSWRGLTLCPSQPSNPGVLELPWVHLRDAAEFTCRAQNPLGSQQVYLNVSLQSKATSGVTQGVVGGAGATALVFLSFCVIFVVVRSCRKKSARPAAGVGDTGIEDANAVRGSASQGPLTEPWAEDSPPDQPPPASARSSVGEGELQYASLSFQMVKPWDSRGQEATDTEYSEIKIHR

[5] = test system: Trypanosoma cruzi; experiment: Trypanosoma cruzi phosphomannomutase and mannose-1-phosphate guanylyltransferase assay; format: functional; conditions: 10 µM
[6] = molecular target: T2, Arginase-2, mitochondrial (Homo sapiens) (UniProt P78540); experiment: in vitro enzyme assay to detect the production of urea directly proportional to the activity of Arginase II; format: functional; conditions: 33.3 µM; also: in the data most compounds retested in dose-response had high values
T2 sequence (whole entry): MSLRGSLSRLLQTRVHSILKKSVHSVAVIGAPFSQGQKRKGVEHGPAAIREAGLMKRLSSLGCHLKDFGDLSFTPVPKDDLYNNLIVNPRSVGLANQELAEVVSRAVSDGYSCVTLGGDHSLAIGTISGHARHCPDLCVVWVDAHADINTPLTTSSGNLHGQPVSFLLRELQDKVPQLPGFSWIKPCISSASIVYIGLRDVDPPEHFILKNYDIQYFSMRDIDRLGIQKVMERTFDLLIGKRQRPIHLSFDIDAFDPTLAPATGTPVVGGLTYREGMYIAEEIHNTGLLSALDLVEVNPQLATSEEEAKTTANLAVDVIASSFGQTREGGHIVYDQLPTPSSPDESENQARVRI

[7] = molecular target: T3, Proteasome subunit beta (Trypanosoma cruzi) (UniProt O96673); experiment: Trypanosoma cruzi proteasome chymotrypsin-like activity (TcProtChymo) assay.; also: in the data most compounds retested in dose-response had high values; format: functional; conditions: 9.37 µM
T3 sequence (whole entry): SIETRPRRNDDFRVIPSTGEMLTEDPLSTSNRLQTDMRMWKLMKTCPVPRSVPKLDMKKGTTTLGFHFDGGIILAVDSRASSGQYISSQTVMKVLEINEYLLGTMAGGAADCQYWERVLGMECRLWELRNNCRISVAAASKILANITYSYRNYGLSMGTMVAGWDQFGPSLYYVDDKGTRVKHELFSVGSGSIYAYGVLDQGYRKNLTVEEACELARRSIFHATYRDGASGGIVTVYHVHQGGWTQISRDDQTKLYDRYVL

[8] = species: Homo sapiens; experiment: To identify inhibition of the IFN signalling (Jak-Stat) pathway via expression of an eGFP reporter gene under the control of an IFN-stimulated response element (ISRE) containing MxA promoter.; format: functional; conditions: 30 µM
[9] = molecular target: T4, Tyrosyl-tRNA synthetase, putative (Trypanosoma cruzi (strain CL Brener)) (UniProt Q4DSP6); experiment: Trypanosoma cruzi tyrosyl tRNA synthetase (TcYRS) _High Tyrosine SOP; format: functional; conditions: 30 µM; also: in the data most compounds retested in dose-response had high values
T4 sequence (whole entry): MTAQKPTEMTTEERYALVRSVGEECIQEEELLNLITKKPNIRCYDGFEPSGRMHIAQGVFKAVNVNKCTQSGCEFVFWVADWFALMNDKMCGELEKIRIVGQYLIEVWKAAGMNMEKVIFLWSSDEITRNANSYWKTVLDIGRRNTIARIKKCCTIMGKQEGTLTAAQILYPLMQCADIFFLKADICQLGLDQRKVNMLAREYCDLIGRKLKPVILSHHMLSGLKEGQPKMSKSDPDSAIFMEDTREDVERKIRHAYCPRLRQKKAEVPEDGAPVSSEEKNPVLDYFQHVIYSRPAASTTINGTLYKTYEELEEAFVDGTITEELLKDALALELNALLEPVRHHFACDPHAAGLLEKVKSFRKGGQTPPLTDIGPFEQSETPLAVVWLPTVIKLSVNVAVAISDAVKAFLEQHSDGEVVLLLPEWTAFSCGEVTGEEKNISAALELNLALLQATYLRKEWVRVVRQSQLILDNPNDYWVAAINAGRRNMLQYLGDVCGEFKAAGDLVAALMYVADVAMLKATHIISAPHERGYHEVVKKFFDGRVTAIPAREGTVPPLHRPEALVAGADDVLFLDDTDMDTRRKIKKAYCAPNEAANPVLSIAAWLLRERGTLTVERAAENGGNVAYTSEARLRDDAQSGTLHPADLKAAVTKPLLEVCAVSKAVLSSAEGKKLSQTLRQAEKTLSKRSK

[10] = molecular target: T4, Tyrosyl-tRNA synthetase, putative (Trypanosoma cruzi (strain CL Brener)); experiment: Trypanosoma cruzi tyrosyl tRNA synthetase (TcYRS) SOP; format: functional; conditions: 30 µM
[11] = molecular target: Chromo domain-containing protein 1 (Saccharomyces cerevisiae (strain ATCC 204508 / S288c) (Baker's yeast)) (UniProt P32657); experiment: ScCHD-1 Enzyme Inhibition Assay; format: functional; conditions: 30 µM; also: in the data most compounds retested in dose-response had high values
Chain of Chromo domain-containing protein 1 (Saccharomyces cerevisiae (strain ATCC 204508 / S288c) (Baker's yeast)) (P32657 whole entry, the tested form may be a part): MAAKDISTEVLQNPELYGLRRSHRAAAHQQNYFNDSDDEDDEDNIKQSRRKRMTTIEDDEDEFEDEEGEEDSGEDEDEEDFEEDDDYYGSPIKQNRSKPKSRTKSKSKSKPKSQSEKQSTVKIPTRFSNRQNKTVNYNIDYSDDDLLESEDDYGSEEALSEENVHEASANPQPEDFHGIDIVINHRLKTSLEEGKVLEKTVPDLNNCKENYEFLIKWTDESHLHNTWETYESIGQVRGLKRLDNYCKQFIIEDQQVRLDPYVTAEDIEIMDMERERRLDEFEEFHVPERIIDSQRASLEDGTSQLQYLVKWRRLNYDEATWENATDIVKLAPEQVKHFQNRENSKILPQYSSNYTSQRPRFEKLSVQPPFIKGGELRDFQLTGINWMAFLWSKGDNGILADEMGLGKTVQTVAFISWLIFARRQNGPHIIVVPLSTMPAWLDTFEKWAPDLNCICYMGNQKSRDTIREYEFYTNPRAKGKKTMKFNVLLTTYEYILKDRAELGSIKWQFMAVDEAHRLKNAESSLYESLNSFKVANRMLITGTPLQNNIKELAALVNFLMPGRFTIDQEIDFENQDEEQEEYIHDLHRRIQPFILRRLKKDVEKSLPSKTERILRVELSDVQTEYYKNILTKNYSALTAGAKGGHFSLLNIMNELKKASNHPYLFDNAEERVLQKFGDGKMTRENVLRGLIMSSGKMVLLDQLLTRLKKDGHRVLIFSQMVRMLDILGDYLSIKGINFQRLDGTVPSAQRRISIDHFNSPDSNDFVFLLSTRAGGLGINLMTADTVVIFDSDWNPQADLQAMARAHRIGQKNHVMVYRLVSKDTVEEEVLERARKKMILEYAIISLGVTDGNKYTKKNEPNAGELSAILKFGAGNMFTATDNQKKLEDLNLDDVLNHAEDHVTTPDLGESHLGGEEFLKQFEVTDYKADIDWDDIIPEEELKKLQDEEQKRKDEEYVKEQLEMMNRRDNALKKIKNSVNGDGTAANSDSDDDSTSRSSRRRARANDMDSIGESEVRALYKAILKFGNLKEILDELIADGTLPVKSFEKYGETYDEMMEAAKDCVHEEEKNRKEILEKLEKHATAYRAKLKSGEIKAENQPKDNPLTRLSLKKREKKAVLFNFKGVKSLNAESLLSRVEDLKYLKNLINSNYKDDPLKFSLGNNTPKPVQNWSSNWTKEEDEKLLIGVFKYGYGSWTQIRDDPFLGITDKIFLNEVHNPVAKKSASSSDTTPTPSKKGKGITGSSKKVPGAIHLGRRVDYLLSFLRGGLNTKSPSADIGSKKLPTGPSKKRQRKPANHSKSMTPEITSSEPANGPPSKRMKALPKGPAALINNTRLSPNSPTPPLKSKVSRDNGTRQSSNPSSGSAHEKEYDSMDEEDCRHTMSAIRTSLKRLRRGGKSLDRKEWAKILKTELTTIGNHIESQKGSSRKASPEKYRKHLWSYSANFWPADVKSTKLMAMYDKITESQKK

Chain of Protein translocase subunit SecA (Escherichia coli (strain K12)) (P10408 whole entry): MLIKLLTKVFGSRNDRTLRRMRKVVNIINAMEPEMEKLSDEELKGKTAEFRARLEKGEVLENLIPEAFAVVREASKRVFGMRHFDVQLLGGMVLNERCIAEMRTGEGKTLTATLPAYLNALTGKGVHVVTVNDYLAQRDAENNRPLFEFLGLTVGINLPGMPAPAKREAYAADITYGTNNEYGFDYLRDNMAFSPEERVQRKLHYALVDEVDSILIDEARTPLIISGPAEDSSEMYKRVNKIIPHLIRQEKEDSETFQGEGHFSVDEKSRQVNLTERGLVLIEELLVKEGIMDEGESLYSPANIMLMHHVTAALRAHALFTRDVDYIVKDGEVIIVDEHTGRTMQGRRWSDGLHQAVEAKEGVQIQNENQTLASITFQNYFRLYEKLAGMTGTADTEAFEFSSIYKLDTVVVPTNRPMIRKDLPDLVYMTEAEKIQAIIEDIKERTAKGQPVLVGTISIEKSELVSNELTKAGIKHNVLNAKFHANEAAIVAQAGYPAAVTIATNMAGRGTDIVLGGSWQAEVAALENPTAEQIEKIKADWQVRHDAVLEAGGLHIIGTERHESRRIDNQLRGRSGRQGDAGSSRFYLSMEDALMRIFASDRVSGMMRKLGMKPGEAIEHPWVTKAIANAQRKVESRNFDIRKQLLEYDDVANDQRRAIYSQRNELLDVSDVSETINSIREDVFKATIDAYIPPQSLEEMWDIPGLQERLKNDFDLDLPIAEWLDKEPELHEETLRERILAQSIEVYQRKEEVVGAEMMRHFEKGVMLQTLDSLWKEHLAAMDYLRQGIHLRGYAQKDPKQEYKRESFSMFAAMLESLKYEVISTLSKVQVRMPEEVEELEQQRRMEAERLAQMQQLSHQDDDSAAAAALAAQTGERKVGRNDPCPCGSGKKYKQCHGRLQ

| SMILES | Percent Effect [1] | Percent Effect [2] | Percent Effect [3] | Percent Effect [4] | Percent Effect [5] | Percent Effect [6] | Percent Effect [7] | Percent Effect [8] | Percent Effect [9] | Percent Effect [10] | Percent Effect [11] |
| --- | --- | --- | --- | --- | --- | --- | --- | --- | --- | --- | --- |
| c1cnn(CC2CN(Cc3ccc(-n4ccnc4)cc3)CCO2)c1 (stereo unspecified) | -2.02% | 17.7% | -6.89% | 4.49% | 3.68% | 0.76% | 6.14% | 0.886% | 9.36% | 24.1% | -2.59% |
| O=C(CCn1cccn1)N1CCN(CC(F)F)CC1 | -2.93% | 16.2% | -2.79% | -4.78% | -0.836% | 0.554% | 4.13% | 14.6% | 9.9% | 25.6% | -5.97% |
| O=S(=O)(C1CC1)N1CCOCC2(CCN(c3ccccn3)C2)C1 (stereo unspecified) | -6.13% | 1.33% | 15.1% | -7.58% | -5.7% | -6.51% | 7.21% | 3.01% | -6.35% | -5.13% | -5.08% |
| Cc1nn(C)c(N(C)C)c1CNCc1ccccc1CN(C)C | -1.22% | 24.1% | -13.2% | -7.18% | -1.54% | -6.24% | 15.9% | -0.0229% | 1.04% | 2.53% | -30.7% |
| CN1CCN(c2cc(CCNC(=O)C3CCC3)nc(C3CC3)n2)CC1 | -1.04% | 12.2% | 4.69% | 0.557% | -4.74% | -0.232% | 14.2% | 15.8% | 4.3% | 9.09% | -9.84% |
| Fc1ccccc1CN1C[C@@H](OCc2ccncc2)[C@H]2OCCC[C@H]21 | -4.8% | 10.4% | 6.84% | 10.2% | 4.62% | -13.8% | 5.49% | 6.56% | 7.53% | 16.1% | -1.04% |
